# From PubChem BioAssay (Tox21)
# Activity calls are given as the source filed them. Entries that show only a call come without a potency. Unless noted, calls follow the shape of the dose curve; as a rule, active = well fitted curve in the direction sought with a large enough effect in the repeat runs; inconclusive = weak or mixed curves; inactive = no such curve, though single readings can be large; an effect the other way counts as inactive or inconclusive. Positions of bridges follow the written chain, without caps; N, C: chain ends. Non-standard residues stand in square brackets, D forms with d. Residues, ends and D or L forms follow the SMILES beside them. *: point of attachment. X2 = CC[C@H](C)CCCCC(=O)*; Dab = NCC[C@H](N)C(=O)O
# Legend:
# [1] = qHTS assay for small molecules that induce genotoxicity in human embryonic kidney cells expressing luciferase-tagged ATAD5 (AID 651632); also: nearly all actives have a fitted effect of over 15% in size
# Outline: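 Test compounds were delivered by pin tool onto HEK293T reporter cells (2,000/well) expressing ATAD5 fused to luciferase. After 16 hr at 37C, 5% CO2, Amplite was added for 30 min at room temperature and luminescence was measured.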
# [2] = qHTS assay for small molecule agonists of the p53 signaling pathway - cell viability (AID 651633; calls by dose curve; also: nearly all actives have a fitted effect of over 30% in size; also: potency is read from the fitted curve at half-maximal effect)
# Outline: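 p53RE-bla cells, seeded at 4,000 per well and rested 5 h at 37 C/5% CO2, received compounds in DMSO for 16 h at 37 C. CellTiter-Glo was then added, and luminescence was read after 30 min at room temperature to gauge cytotoxicity.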
# [3] = qHTS assay for small molecules that induce genotoxicity in human embryonic kidney cells expressing luciferase-tagged ATAD5 - cell viability (AID 651634; calls by dose curve; also: nearly all actives have a fitted effect of over 25% in size; also: potency is read from the fitted curve at half-maximal effect)
# Outline: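 Quantitative high-throughput format. HEK293T cells expressing ATAD5 fused to luciferase were plated at 2,000 cells/well and treated 15.5 hr with compound versus DMSO. Viability was determined by fluorescent live-cell protease substrate, 30 min at 37C.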
# [4] = qHTS assay for small molecule disruptors of the mitochondrial membrane potential - cell viability (AID 720634; calls by dose curve;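 also: human HepG2 liver cancer cells; nearly all actives have a fitted effect of over 20% in size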)
# Outline: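 Same-well counter-screen: following the MMP dye addition, CellTiter-Glo was added to 1 hr compound-treated HepG2 cells and luminescence read after 30 min at room temperature.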
# [5] = qHTS assay for small molecule disruptors of the mitochondrial membrane potential (AID 720635)
# Outline: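 HepG2 cells (2,000/well) attached overnight at 37C, then took compound for 1 hr at 37C, 5% CO2. Mito-MPS dye was added for 30 min; fluorescence was read at 490/535 nm (monomers) and 540/590 nm (aggregates).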
# [6] = qHTS assay to test for compound auto fluorescence at 590 nm (red) in HepG2 cells (AID 720674)
# Outline: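 Intrinsic compound fluorescence in the red window (Ex/Em 540/590 nm) is measured in attached HepG2 cells exposed for 1 hr, DMSO vehicle as baseline, benchmarked to Rose Bengal sodium.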
# [7] = qHTS assay to test for compound auto fluorescence at 535 nm (green) in HepG2 cells (AID 720675)
# [8] = qHTS assay to test for compound auto fluorescence at 460 nm (blue) in HEK293 cells (AID 720678)
# Outline: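 Blue read-out at excitation 405 nm and emission 460 nm follows overnight compound exposure of HEK293 cells at 37C in 5% CO2. Activity is given as auto fluorescence equivalency to triamterene.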
# [9] = qHTS assay to test for compound auto fluorescence at 590 nm (red) in HEK293 cells (AID 720679)
# Outline: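 Red channel, Ex/Em 540/590nm; signal expressed as equivalency to Rose Bengal sodium. HEK293, 2,000 cells/well, 10% dialyzed FBS; 23 nL compound pinned after 4-5 hr attachment; overnight 37C/5% CO2 before reading.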
# [10] = qHTS assay to test for compound auto fluorescence at 535 nm (green) in HEK293 cells (AID 720680)
# [11] = qHTS assay to test for compound auto fluorescence at 460 nm (blue) in HEK293 cell free culture (AID 720681)
# Outline: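 Test compounds were pinned into cell-free culture medium (DMEM with 10% FBS) and fluorescence was read directly at Ex/Em 405/460 nm. Signals were expressed as fluorescence equivalents of triamterene, with DMSO vehicle as control.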
# [12] = qHTS assay to test for compound auto fluorescence at 535 nm (green) in HEK293 cell free culture (AID 720682)
# Outline: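 Steps: dispense DMEM/10% FBS into empty wells; pin in compound or DMSO; measure fluorescence at 485/535 nm. Values are fluorescein equivalents.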
# [13] = qHTS assay to test for compound auto fluorescence at 590 nm (red) in HEK293 cell free culture (AID 720683)
# Outline: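 Tox21 10K library compounds were pinned into cell-free DMEM with 10% FBS and fluorescence was read at excitation 540 nm. Activity is expressed as Rose Bengal sodium equivalency.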
# [14] = qHTS assay to test for compound auto fluorescence at 590 nm (red) in HepG2 cell free culture (AID 720684)
# Outline: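 Ex 540 / Em 590 nm read of compound in cell-free MEM (10% FBS). Rose Bengal sodium reference.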
# [15] = qHTS assay to test for compound auto fluorescence at 460 nm (blue) in HepG2 cell free culture (AID 720685)
# Outline: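 Cell-free plates of MEM plus 10% FBS received 23 nL compound or DMSO vehicle; blue-channel (405/460 nm) intensity scored against triamterene as reference fluorophore.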
# [16] = qHTS assay to test for compound auto fluorescence at 535 nm (green) in HepG2 cell free culture (AID 720686)
# [17] = qHTS assay to test for compound auto fluorescence at 460 nm (blue) in HepG2 cells (AID 720687)
# Outline: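 Cells (2,000/well in MEM with 10% FBS) attached overnight at 37 C, then were exposed to compound or DMSO for 1 hr at 37 C, 5% CO2. Fluorescence read at Ex/Em 405/460 nm, expressed as triamterene-equivalent signal.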
# [18] = molecular target: Glucocorticoid receptor (Homo sapiens) (UniProt P04150); assay: qHTS assay to identify small molecule agonists of the glucocorticoid receptor (GR) signaling pathway (AID 720691; active = well fitted activation curve with a large enough effect in the signal ratio in the repeat runs, not every such curve was filed as active; inconclusive = weak or mixed curves, or effect the other way; inactive = no such curve, though single readings can be large or run the other way; the % refers to the signal ratio; also: potency is read from the fitted curve at half-maximal effect); details: GR-bla HeLa, beta-lactamase reporter ratio, 18 h; activation: at 62.4 µM (top of the series)
# Outline: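 A HeLa cervical cancer line expressing GR and a glucocorticoid response element-driven beta-lactamase gene is treated with compounds for 18 h; LiveBLAzer B/G FRET substrate is then applied and fluorescence read.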
# [19] = molecular target: Glucocorticoid receptor (Homo sapiens) (UniProt P04150); assay: qHTS assay to identify small molecule antagonists of the glucocorticoid receptor (GR) signaling pathway (AID 720692; active = well fitted inhibition curve with a large enough effect in the signal ratio in the repeat runs, not every such curve was filed as active; inconclusive = weak or mixed curves, or effect the other way; inactive = no such curve, though single readings can be large or run the other way; the % refers to the signal ratio; also: potency is read from the fitted curve at half-maximal effect)
# Outline: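 GRE-bla HeLa line, dex-stimulated (5 nM final). Compound exposure 18 h, 37 C. Beta-lactamase FRET read after 2 h RT substrate.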
# Chain of Glucocorticoid receptor (Homo sapiens) (P04150 whole entry, looked up): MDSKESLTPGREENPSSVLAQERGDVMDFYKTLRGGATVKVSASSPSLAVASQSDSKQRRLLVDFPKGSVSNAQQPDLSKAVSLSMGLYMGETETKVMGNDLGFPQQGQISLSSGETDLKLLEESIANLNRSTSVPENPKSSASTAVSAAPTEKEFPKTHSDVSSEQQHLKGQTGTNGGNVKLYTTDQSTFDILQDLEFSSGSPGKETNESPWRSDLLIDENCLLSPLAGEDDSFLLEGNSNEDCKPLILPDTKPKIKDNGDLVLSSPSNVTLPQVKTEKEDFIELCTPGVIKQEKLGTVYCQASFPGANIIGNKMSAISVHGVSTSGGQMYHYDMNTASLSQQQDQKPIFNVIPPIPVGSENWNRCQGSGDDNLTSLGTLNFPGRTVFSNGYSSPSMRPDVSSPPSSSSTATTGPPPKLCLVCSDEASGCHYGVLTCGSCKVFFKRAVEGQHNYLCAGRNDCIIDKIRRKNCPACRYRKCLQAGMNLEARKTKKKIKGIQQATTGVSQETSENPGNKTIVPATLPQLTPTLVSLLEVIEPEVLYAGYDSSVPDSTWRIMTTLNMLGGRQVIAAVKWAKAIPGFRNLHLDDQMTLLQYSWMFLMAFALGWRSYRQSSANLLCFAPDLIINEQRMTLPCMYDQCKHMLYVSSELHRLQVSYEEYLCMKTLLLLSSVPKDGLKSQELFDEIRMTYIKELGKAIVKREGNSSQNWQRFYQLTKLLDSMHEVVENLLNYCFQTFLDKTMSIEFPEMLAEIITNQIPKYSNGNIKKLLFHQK
Structure (SMILES),Potency [1],Potency [2],Potency [3],Potency [4],Potency [5],Potency [6],Potency [7],Potency [8],Potency [9],Potency [10],Potency [11],Potency [12],Potency [13],Potency [14],outcome [15],Potency [16],outcome [17],Potency [18],Potency [19]
CS(=O)(=O)OCC(O)C(O)COS(C)(=O)=O (centres undefined),inactive,inactive,inactive,inactive,inactive,inactive,inactive,inactive,inactive,inactive,inactive,inactive,inactive,inactive,inactive,inactive,inactive,inactive,inactive
Cc1c(O)cc2c(c1C)O[C@](C)(CCC[C@H](C)CCC[C@H](C)CCCC(C)C)CC2,inactive,inactive,inactive,inactive,inactive,inactive,inactive,inactive,inactive,inactive,inactive,inactive,inactive,inactive,inactive,inactive,inactive,inactive,inactive
COCC(=O)Nc1cc(Sc2ccccc2)ccc1N=C(NC(=O)OC)NC(=O)OC,inactive,inactive,4220 nM (active),inactive,inactive,inactive,inactive,inactive,inactive,inactive,inactive,inactive,inactive,inactive,inactive,inactive,inactive,inactive,–
CC[C@H](C)CCCCC(=O)N[C@@H](CCN)C(=O)N[C@H](C(=O)N[C@@H](CCN)C(=O)N[C@H]1CCNC(=O)[C@@H]([C@H](C)O)NC(=O)[C@H](CCN)NC(=O)[C@H](CCN)NC(=O)[C@H](CC(C)C)NC(=O)[C@@H](CC(C)C)NC(=O)[C@H](CCN)NC1=O)[C@@H](C)O (X2-[Dab]T[Dab][Dab][Dab][dL]L[Dab][Dab][dT]; lactam 4-C),inactive,inactive,inactive,inactive,inactive,inactive,inactive,inactive,inactive,inactive,inactive,inactive,inactive,inactive,inactive,inactive,inactive,inactive,inactive
COc1ccc(CC2c3cc(OC)c(OC)cc3CC[N+]2(C)CCC(=O)OCCCCCOC(=O)CC[N+]2(C)CCc3cc(OC)c(OC)cc3C2Cc2ccc(OC)c(OC)c2)cc1OC (centres undefined),inactive,inactive,inactive,inactive,inactive,inactive,inactive,inactive,inactive,inactive,inactive,inactive,inactive,inactive,inactive,inactive,inactive,1290 nM [inconclusive] (active),–
CC1(C)N=C(N)N=C(N)N1c1ccc(Cl)cc1,inactive,5960 nM (active),inactive,inactive,inactive,inactive,inactive,inactive,inactive,inactive,inactive,inactive,inactive,inactive,inactive,inactive,inactive,inactive,inactive
c1ccc2cc(C3=NCCN3)ccc2c1,inactive,inactive,inactive,inactive,inactive,inactive,inactive,inactive,inactive,inactive,inactive,inactive,inactive,inactive,inactive,inactive,inactive,inactive,inactive
COc1ccc2cc([C@H](C)CO)ccc2c1,inactive,inactive,inactive,inactive,inactive,inactive,inactive,inactive,inactive,inactive,inactive,inactive,inactive,inactive,inactive,inactive,inactive,inactive,inactive
COc1ccc(C(=O)CCC(=O)O)c2ccccc12,inactive,inactive,inactive,inactive,inactive,inactive,inactive,inactive,inactive,inactive,inactive,inactive,inactive,inactive,inactive,inactive,inactive,inactive,–
CCCCCCCCCCCCCCCC(=O)OCC(COC(=O)CCCCCCCCCCCCCCC)OC(=O)CCCCCCCCCCCCCCC,inactive,inactive,inactive,inactive,inactive,inactive,inactive,inactive,inactive,inactive,inactive,inactive,inactive,inactive,inactive,inactive,inactive,inactive,inactive
C#C[C@]1(O)CC[C@H]2[C@@H]3CCC4=CC(=O)CC[C@@H]4[C@H]3C(=C)C[C@@]21CC,inactive,inactive,inactive,inactive,inactive,inactive,inactive,inactive,inactive,inactive,inactive,inactive,inactive,inactive,inactive,inactive,inactive,inactive,379 nM (active)
CC(=O)Nc1c(I)c(C(=O)N[C@H]2C(O)O[C@H](CO)[C@@H](O)[C@@H]2O)c(I)c(N(C)C(C)=O)c1I (some centres undefined),inactive,inactive,inactive,inactive,inactive,inactive,inactive,inactive,inactive,inactive,inactive,inactive,inactive,inactive,inactive,inactive,inactive,inactive,–
